Reference: PubChem BioAssay (NCI)
This is part of a sample that, as a whole, favours compounds with a hit. Of some 83,000 tested, about 20% had one in any assay.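 The endpoint reported here, percent growth, reads 100 for growth as untreated, 0 for no net growth and -100 for all cells dead.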 Values without a mark were called inactive. Calls of active or inactive are those of the source. The calls were made as follows: active = growth percent below 10; inactive = the rest.

How the values were obtained:
Assay in all cases: NCI-60 one-dose screen, 48 h (100 = growth as untreated, 0 = no growth, -100 = all killed)
Conditions in all cases: 10 µM unless noted
[1] = test system: NCI-H23 lung
[2] = test system: NCI-H226 lung
[3] = test system: NCI-H322M lung
[4] = test system: HOP-62 NSCLC
[5] = test system: NCI-H460 lung
[6] = test system: HOP-92 NSCLC
[7] = test system: NCI-H522 lung
[8] = test system: A549/ATCC NSCLC
[9] = test system: 786-0 renal
[10] = test system: COLO 205 colon

SMILES | growth [1] | growth [2] | growth [3] | growth [4] | growth [5] | growth [6] | growth [7] | growth [8] | growth [9] | growth [10]
CN(C)c1ccc2cc3c(cc2c1)Oc1ccccc1N3.[Cl][Zn][Cl] | 78.7% | 91.2% | 84.7% | 105% | 96.8% | 98.8% | -7.15% (active) | 91.8% | 104% | 19.2%
CN1CCC(c2ccccc2)(c2ccccc2)C(=O)C1 | 80.1% | 67.7% | 87.6% | 107% | 98% | 89% | 75.4% | 79.7% | 86.7% | 98.4%
CN(C)c1ccc(C(C#N)(c2ccccc2)c2ccc(N(C)C)cc2)cc1 | 54.2% | 72.3% | 86.8% | 90.6% | 50.8% | 54.6% | 82.2% | 49.9% | 67.7% | 45.2%
CC(=O)c1ccc2c(c1)CCc1ccccc1-2 | 107% | 94.7% | 116% | 88.5% | 107% | 95.3% | 110% | 91% | 83.7% | 110%
S=C(SSC(=S)N1CCOCC1)N1CCOCC1 | 48.9% | 94.5% | 116% | 104% | 2.9% (active) | 122% | -50.2% (active) | 57.2% | 103% | 28.6%
CCCCCCN(CCCCCC)CCCNc1nccc2ccccc12 | 12% | 42.9% | 28.7% | 64.3% | 3.2% (active) | -14.6% (active) | 4.1% (active) | 14.3% | 5.89% (active) | -66% (active)
CCCCCCCCc1cc(Cl)c(O)c(Cl)c1 | 103% | 104% | 121% | 105% | 109% | 99.5% | 97.6% | 98.5% | 108% | 108%
O=C(c1ccccc1)C(Br)[N+](=O)[O-] (stereo not given) | 99.8% | 101% | 101% | 73.6% | 101% | 103% | 64.4% | 69.6% | 106% | 86.8%
COc1cc([C@@H]2c3cc4c(cc3[C@H](OC3OC5COC(c6ccccc6)OC5C(O)C3O)[C@H]3COC(=O)[C@H]23)OCO4)cc(OC)c1OC (stereo not given in full) | 22.4% | 75.9% | 44.2% | 29.6% | 20.8% | 37.7% | 17.5% | 64.8% | 64% | -77.6% (active)
O=C(c1ccc(O)c(Br)c1)c1ccc(O)c(Br)c1 | 103% | 109% | 113% | 102% | 111% | 101% | 115% | 109% | 107% | 112%
O=C(Cc1ccccc1)C(F)(F)F | 103% | 105% | 94.2% | 102% | 103% | 104% | 107% | 105% | 94% | 104%
CCC(C)C(N)C(=O)NC(CC(N)=O)C(=O)NC(CC(C)C)C(=O)NC(CCCCN)C(=O)NC(C)C(=O)NC(CC(C)C)C(=O)NC(C)C(=O)NC(C)C(=O)NC(CC(C)C)C(=O)NC(C)C(=O)NC(CCCCN)C(=O)NC(CCCCN)C(=O)NC(C(=O)NC(CC(C)C)C(N)=O)C(C)CC (stereo not given) | 82.1% | 113% | 100% | 74.9% | 79.3% | 61% | 85.2% | 90.3% | 68.1% | 90%
O=[N+]([O-])c1ccc(Oc2ccccc2Cl)c([N+](=O)[O-])c1 | 73.9% | 83.8% | 97.8% | 99.4% | 105% | 83.7% | 73.8% | 92.7% | 83.7% | 112%
Cc1ccc(/C=C2\CNC/C(=C\c3ccc(C)cc3)C2=O)cc1 | 2.76% (active) | -63.2% (active) | 22.9% | 4.5% (active) | -47.1% (active) | 11% | -54% (active) | -53.7% (active) | -71.5% (active) | -70.5% (active)
